# Measured values from PubChem BioAssay.
# The source made the active and inactive calls.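 Rule for the calls, unless noted: active = visual image review flags a hit and inhibition of aggregation exceeds 20%; inconclusive = visual hit but inhibition at or below 20%; inactive = no hit on visual image review.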
# Legend:
# [1] = inhibitors of TNFa-induced NFkB p65 translocation, primary screen, imaging, HUVEC, MLSMR starter and 10KST1 sets (AID 438;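 active = inhibition above 20% together with a positive visual image hit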;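 note: compound added about 3h40 before a 20 min TNFalpha stimulation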;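 for inhibition: signal is the nuclear over cytoplasmic p65 intensity ratio per well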); conditions: HUVEC TNFa-induced p65 nuclear translocation; cell count: measured here: nuclei count (cytotoxicity indicator), at 2.08 µM; inhibition: at 2 µM, stronger effect = higher value, 0% TNFa-plus-vehicle, 100% no-TNFa wells
# [2] = inhibitors of mutant huntingtin aggregation, primary screen, imaging, exon1htt(103Q)mCFP cells, high-content imaging (AID 483); conditions: exon1htt(103Q)mCFP cell line, aggregate imaging, at 2 µM; inhibition of aggregation: stronger effect = higher value; nuclei count: measured here: cell count, toxicity;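 note: compound exposure lasted 3 days before fixation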;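 for nuclei count: percent of the per-plate median nuclei count of sample wells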
# [3] = inhibitors of E-selectin induction by TNFa, primary screen, imaging, HUVEC, immunofluorescence, MLSMR starter and 10KST1 sets (AID 487;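 active = visually confirmed hit in the image check and inhibition above 20%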;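 for inhibition: signal is fraction of cell area covered by stained E-selectin grains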;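 for nuclei count: 100% = median nuclei count of all wells on the same plate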); conditions: HUVEC TNFalpha-induced E-selectin immunofluorescence imaging, at 2 µM; inhibition: stronger effect = higher value; nuclei count: measured here: cell number, toxicity
# [4] = molecular target: Voltage-gated potassium channel subunit beta-2 (Rattus norvegicus) (UniProt P62483); test: KvBeta enzyme negative modulators, primary screen, biochemical, NADPH fluorescence (AID 622;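 active = fluorescence slope higher than the sample average by over 3 SD, cut at about -0.22 in these data, passing the limit was not always enough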;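 note: slope of raw intensity against log time taken from 70 to 1610 s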); conditions: recombinant KvBeta, 4-cyanobenzaldehyde reduction, at 10 µM, stronger effect = higher value
# [5] = molecular target: Voltage-gated potassium channel subunit beta-2 (Rattus norvegicus) (UniProt P62483); test: KvBeta positive modulators, primary screen, biochemical, NADPH fluorescence (AID 623;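 active = NADPH fluorescence slope more negative than the mean of all samples by about 3 SD, 99.7% confidence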;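 note: fluorescence intensity change per second fitted from 20 to 320 s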); conditions: Recombinant KvBeta, NADPH fluorescence decrease slope, 10 min; at 10 µM; stronger effect = lower value
# [6] = molecular target: Alpha-2C adrenergic receptor (Homo sapiens) (UniProt P18825); test: modulators of alpha2C/GIRK thallium flux, primary screen, cell-based, HEK293 alpha2C/GIRK1/2 (AID 624;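 active = fluorescence slope after compound addition differing from the mean of all screened samples at 99.7% confidence, in either direction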;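 note: slope of fluorescence ratio to pre-addition baseline per second over 15 to 24 s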); conditions: thallium flux BTC fluorescence, at 10 µM, actives lie on both sides
# [7] = inhibitors of Sendai virus-induced IRF3 signaling, primary screen, TLR/RLR signaling modifier project, cell-based, Sendai virus stimulus, luciferase, 10K MLSCN set (AID 602276;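 active = inhibition at or above 50% at 10 µM; inactive = inhibition below 50%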;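 note: firefly luciferase from ISG56 promoter only with Renilla not read in this screen; 0% = Sendai virus plus DMSO and 100% = medium plus DMSO without virus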); conditions: HEK293 RL24 IRF3 luciferase reporter, at 10 µM, stronger effect = higher value
# [8] = inhibitors of poly I:C-induced TLR3 signaling, primary screen, cell-based, poly I:C stimulus, luciferase, 10K MLSCN set (AID 602277;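 active = inhibition of the reporter signal at or above 50%; inactive = inhibition below 50%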); conditions: HEK293-TLR3 RL24 IRF3 luciferase reporter, at 10 µM, stronger effect = higher value
# Chain of Voltage-gated potassium channel subunit beta-2 (Rattus norvegicus) (P62483 whole entry, looked up): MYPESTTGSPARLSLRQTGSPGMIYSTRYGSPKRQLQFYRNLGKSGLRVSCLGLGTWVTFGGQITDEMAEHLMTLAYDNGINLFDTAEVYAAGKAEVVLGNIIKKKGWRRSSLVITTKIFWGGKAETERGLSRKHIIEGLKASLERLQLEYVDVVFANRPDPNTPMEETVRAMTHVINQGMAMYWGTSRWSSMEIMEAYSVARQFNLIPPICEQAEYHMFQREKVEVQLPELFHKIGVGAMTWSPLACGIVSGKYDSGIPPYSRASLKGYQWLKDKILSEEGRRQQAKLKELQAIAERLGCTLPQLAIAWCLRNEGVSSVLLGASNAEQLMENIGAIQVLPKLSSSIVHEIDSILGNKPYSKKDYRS
# Chain of Alpha-2C adrenergic receptor (Homo sapiens) (P18825 whole entry, looked up): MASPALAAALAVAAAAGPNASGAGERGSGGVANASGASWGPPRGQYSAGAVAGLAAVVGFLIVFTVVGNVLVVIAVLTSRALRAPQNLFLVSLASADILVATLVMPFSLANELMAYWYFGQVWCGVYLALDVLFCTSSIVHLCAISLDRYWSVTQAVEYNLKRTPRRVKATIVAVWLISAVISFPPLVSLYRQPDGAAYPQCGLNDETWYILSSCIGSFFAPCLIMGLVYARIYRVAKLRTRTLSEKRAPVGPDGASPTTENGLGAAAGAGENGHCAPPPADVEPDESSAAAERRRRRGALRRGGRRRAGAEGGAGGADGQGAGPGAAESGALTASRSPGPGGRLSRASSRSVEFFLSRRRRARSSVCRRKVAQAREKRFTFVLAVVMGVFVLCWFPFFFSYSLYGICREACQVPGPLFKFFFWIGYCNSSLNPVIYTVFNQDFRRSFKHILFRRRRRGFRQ
SMILES,cell count [1],inhibition [1],inhibition of aggregation [2],nuclei count [2] [%],inhibition [3],nuclei count [3] [%],fluorescence slope [4],NADPH fluorescence slope [5],slope [6],inhibition [7],inhibition [8]
CC12CCC(C(=O)N3CCCCC3)(CC1=O)C2(C)C (stereo not drawn),483,2% (inactive),-4.8% (inactive),99.5,-305% (inactive),126,-0.299 (inactive),8.8e-06 (inactive),0.00667 (inactive),10.9% (inactive),28.7% (inactive)
COc1ccc(C)cc1NC(=O)C1CCN(S(=O)(=O)c2cccc3cccnc23)CC1,539,-6.5% (inactive),13.2% (inactive),76.6,-6.8% (inactive),106,-0.535 (inactive),-4.1e-05 (inactive),0.00559 (inactive),14.3% (inactive),30.4% (inactive)
CN(C)c1ccc2c(c1)OC(N)=C(C#N)C2c1cccc(F)c1 (stereo not drawn),404,11.5% (inactive),-56.1% (inactive),3,-8.8% (inactive),103,-0.515 (inactive),1.1e-05 (inactive),0.0134 (active),36.6% (inactive),82.9% (active)
CCCC(=O)Nc1ccc2oc(-c3cccnc3)nc2c1,330,-1.1% (inactive),18.2% (inactive),82.7,-1.9% (inactive),62.2,-0.332 (inactive),-1.1e-05 (inactive),0.00331 (inactive),-23.4% (inactive),-96.1% (inactive)
COC(=O)CCC(=O)Nc1cccc(Cl)c1,205,42.5% (active),5% (inactive),99.2,-12.1% (inactive),94.4,-0.593 (inactive),-3.8e-05 (inactive),0.00629 (inactive),3.5% (inactive),17.1% (inactive)
CCOc1ccccc1CN(Cc1ccco1)S(=O)(=O)c1ccc(-n2cnnn2)c(OC)c1,439,5.7% (inactive),13.2% (inactive),99.8,4.1% (inactive),113,-0.519 (inactive),-1.2e-05 (inactive),0.00748 (inactive),-53.6% (inactive),63.3% (active)
COc1cc(CN2CCC(C(=O)NC3CCCC3)CC2)ccc1O,755,-5.5% (inactive),-13.7% (inactive),64.3,-29.8% (inactive),124,-0.344 (inactive),-3.9e-06 (inactive),0.00666 (inactive),4.81% (inactive),13.9% (inactive)
COc1ccc(C2=NO[C@@H]3C(=O)N(c4ccc5c(c4)OCCO5)C(=O)[C@H]23)cc1OC,608,-17.3% (inactive),-8.9% (inactive),111,11.8% (inactive),98.1,-0.541 (inactive),8.6e-06 (inactive),0.0052 (inactive),-13.6% (inactive),6.66% (inactive)
Fc1ccc(-c2csc3nnc(SCc4cccnc4)n23)cc1,376,4.4% (inactive),-9.6% (inactive),97.5,-30% (inactive),116,-0.312 (inactive),-2.7e-05 (inactive),0.00572 (inactive),1.55% (inactive),20.4% (inactive)
O=C(Nc1nccs1)c1cccc(NC(=O)C2CC2)c1,411,-0.5% (inactive),-6.6% (inactive),98,-19% (inactive),116,-0.409 (inactive),-3.4e-05 (inactive),0.00472 (inactive),2.3% (inactive),-13.6% (inactive)
O=C1c2ccccc2C(=O)N1CCCCN1CCN(CCCCN2C(=O)c3ccccc3C2=O)CC1,401,-3.5% (inactive),17.2% (inactive),2.4,-22.5% (inactive),86.8,-0.408 (inactive),-3.8e-05 (inactive),0.00409 (inactive),14.1% (inactive),10.6% (inactive)
CCc1ccc(NC(=O)C2CC(=O)N(C(C)C)C2)cc1 (stereo not drawn),346,-6.8% (inactive),23.8% (inactive),92.5,-6.6% (inactive),75.6,-0.62 (inactive),2.5e-05 (inactive),0.00536 (inactive),7.09% (inactive),0.245% (inactive)
CCCCN(CC)CCCNC(=O)CS(=O)(=O)Cc1nc(-c2cccc(OC)c2)oc1C,670,-15.1% (inactive),-1% (inactive),100,-24.9% (inactive),99.7,-0.354 (inactive),4e-05 (inactive),0.00399 (inactive),2.85% (inactive),17.9% (inactive)
CCOC(=O)Nc1nnc(-c2ccccc2OC)s1,613,-2.7% (inactive),-8.8% (inactive),108,10.1% (inactive),102,-0.514 (inactive),1.1e-05 (inactive),0.00542 (inactive),-20.9% (inactive),-24.1% (inactive)
Cc1ccc2oc(C(=O)Nc3c(C)n(C)n(-c4ccccc4)c3=O)c(C)c2c1,776,-5% (inactive),-1.5% (inactive),109,-37.6% (inactive),108,-0.616 (inactive),-2.7e-05 (inactive),0.00692 (inactive),-5.27% (inactive),7.35% (inactive)
CC1CN(S(=O)(=O)c2ccc(Cl)c(C(F)(F)F)c2)CC(C)O1 (stereo not drawn),390,6.1% (inactive),-1.4% (inactive),105,0.5% (inactive),110,-0.31 (inactive),-4e-05 (inactive),0.0059 (inactive),7.15% (inactive),0.275% (inactive)
O=C(O)Cn1nc2ccccc2n1,396,5% (inactive),10.5% (inactive),100,-55.1% (inactive),98.8,-0.4 (inactive),1.5e-05 (inactive),0.00551 (inactive),14.6% (inactive),11.8% (inactive)
Cc1onc(-c2ccccc2Cl)c1C(=O)N1CCc2ccccc21,398,-1.3% (inactive),-6.4% (inactive),104,-43.1% (inactive),110,-0.405 (inactive),9.6e-06 (inactive),0.00452 (inactive),10.6% (inactive),34.8% (inactive)
C=CCSc1nc(N)c(C(=O)Nc2ccccc2C)cc1C(N)=O,775,1.4% (inactive),15.6% (inactive),96.4,-142% (inactive),124,-0.46 (inactive),1.4e-05 (inactive),0.00326 (inactive),-4.85% (inactive),24.2% (inactive)
Cc1cc2oc(=O)cc(C)c2c(=O)o1,411,-15.8% (inactive),-0.8% (inactive),105,-2.6% (inactive),115,-0.391 (inactive),3.6e-05 (inactive),0.00528 (inactive),-5.14% (inactive),-17.4% (inactive)
C(=N/n1c2ccccc2c2ccccc21)/c1ccco1,360,-2% (inactive),-20.7% (inactive),102,2.6% (inactive),109,-0.417 (inactive),-0.000138 (inactive),0.00632 (inactive),12% (inactive),29.6% (inactive)
Cc1c(NC2=NC3(CCCCC3)Cc3ccccc32)c(=O)n(-c2ccccc2)n1C,716,-5.3% (inactive),6.1% (inactive),101,59.1% (active),72.3,-0.354 (inactive),-6.6e-05 (inactive),0.00622 (inactive),13.1% (inactive),21.6% (inactive)
CC(CN1CCCCC1)OC(=O)c1ccc(Cl)cc1Cl (stereo not drawn),585,10.3% (inactive),-8.8% (inactive),87.8,9.3% (inactive),105,-0.438 (inactive),1.5e-06 (inactive),0.00424 (inactive),-18.5% (inactive),-15.9% (inactive)
CCOC(=O)N1CCC(NC(=O)c2cc(C(=O)NC3CCCC3)ccc2CO)CC1,467,0.8% (inactive),14.4% (inactive),58.4,-14.1% (inactive),106,-0.535 (inactive),-5.1e-05 (inactive),0.00598 (inactive),11.2% (inactive),32% (inactive)
CC1CCCN(C(=O)CN2C(=O)c3ccccc3C2=O)C1 (stereo not drawn),432,4.9% (inactive),15.5% (inactive),136,-27.3% (inactive),102,-0.272 (inactive),-3.7e-05 (inactive),0.00658 (inactive),14.5% (inactive),20.6% (inactive)
NC(=O)CSc1nnc(-c2cc3ccccc3o2)n1Cc1ccccc1,426,6.3% (inactive),-2.8% (inactive),101,-33% (inactive),129,-0.272 (inactive),1.6e-05 (inactive),0.003 (inactive),19.8% (inactive),18.4% (inactive)
CCc1nc(SCc2cc(Cl)ccc2OC)n[nH]1,661,8.7% (inactive),-8.3% (inactive),95.5,-47.4% (inactive),103,-0.36 (inactive),-6.3e-05 (inactive),0.00554 (inactive),-11.3% (inactive),-22.3% (inactive)
O=C(CN1C(=O)c2ccccc2C1=O)Nc1ccccc1C(=O)N1CCCC1,407,4% (inactive),-27.4% (inactive),112,-13.3% (inactive),97.4,-0.594 (inactive),-2.3e-05 (inactive),0.00562 (inactive),4.76% (inactive),11.3% (inactive)
